In PubChem BioAssay (EPA / NIEHS):
“And” between values parts separate entries of the source, which are not always exact repeats. Equal entries are not always repeated. Where a structure was tested more than once in an assay, its records may differ in their call. The source made the active and inactive calls. Rule for the calls: active = hit-call score of the fitted dose curve at least 0.9, where 1 is the maximum; inactive = score below 0.9.

Test system: not listed separately
Assay: ATG_DR4_LXR_CIS: Attagene CIS-FACTORIAL HepG2 Assay for human Liver X Receptor (LXR), DR4 submotif (AID 2282929)
Settings: HepG2 Attagene DR4 cis-reporter, mRNA transcription; actives raise or lower the signal
Method in brief: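 Cells were transfected with multiple reporter transcription units, exposed to chemicals for 24 hours, then lysed for RNA. Reporter mRNA induction was measured by RT-PCR with capillary electrophoresis detection and fitted in both directions relative to DMSO.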

Compound | outcome | AC50
CN1COCN(Cc2cnc(Cl)s2)C1=N[N+](=O)[O-] | inactive | 
O=C(O)c1cc(Oc2ccc(C(F)(F)F)cc2Cl)ccc1[N+](=O)[O-] | inactive | 
Nc1c(Cl)cc([N+](=O)[O-])cc1Cl | inactive | 
CSc1nc(NC(C)C)nc(NC(C)C)n1 | inactive | 
COP(=O)(NC(C)=O)SC (stereo unspecified) | inactive | 
CCOP(=S)(OCC)OC(Cl)C(Cl)(Cl)Cl (stereo unspecified) | inactive | 
COc1cc(OC)nc(Sc2cccc(Cl)c2C(=O)O)n1 | inactive | 
CC1=NNC(=O)N(/N=C/c2cccnc2)C1 | inactive | 
CCC(=O)Nc1ccc(Cl)c(Cl)c1 | inactive | 
COc1cccc(C(=O)NN(C(=O)c2cc(C)cc(C)c2)C(C)(C)C)c1C |  | 50 µM (active)
CCCSP(=O)(OCC)Oc1ccc(Br)cc1Cl (stereo unspecified) | inactive | 
COc1ccc(C(=CC(=O)N2CCOCC2)c2ccc(Cl)cc2)cc1OC | inactive | 
S=C1NCCN1 | inactive | 
CC(C)[C@H](C(=O)O[C@H](C#N)c1cccc(Oc2ccccc2)c1)c1ccc(Cl)cc1 |  | 13.9 µM (active)
CCOP(=S)(OCC)Oc1ccc([N+](=O)[O-])cc1 | inactive | 
Nc1nc(N)nc(NC2CC2)n1 | inactive | 
CCCSP(=O)(OCC)SCCC | inactive | 
FC(F)C(F)(F)OCC(Cn1cncn1)c1ccc(Cl)cc1Cl (stereo unspecified) |  | 50 µM (active)

Compound | outcome | AC50
CC1(C(=O)Nc2ccc(O)c(Cl)c2Cl)CCCCC1 | inactive | 
CN(C)[C@@H]1C(=O)C(C(N)=O)=C(O)[C@@]2(O)C(=O)C3=C(O)c4c(O)cccc4[C@@](C)(O)[C@H]3[C@H](O)[C@@H]12 | inactive | 
CNC(=O)Oc1cccc2c1OC(C)(C)O2 | inactive | 
CSC1=N[C@@](C)(c2ccccc2)C(=O)N1Nc1ccccc1 | inactive | 
CC(C)=CC1C(C(=O)OCN2C(=O)C3=C(CCCC3)C2=O)C1(C)C (stereo unspecified) |  | 73.6 µM (active)
CC[C@H](C)[C@H]1O[C@]2(C=C[C@@H]1C)C[C@@H]1C[C@@H](C/C=C(\C)[C@@H](O[C@H]3C[C@H](OC)[C@@H](O[C@H]4C[C@H](OC)[C@@H](NC)[C@H](C)O4)[C@H](C)O3)[C@@H](C)/C=C/C=C3\CO[C@@H]4[C@H](O)C(C)=C[C@@H](C(=O)O1)[C@]34O)O2 | inactive | 
N#CSCSC#N | inactive | 
COP(=O)(OC)C(O)C(Cl)(Cl)Cl (stereo unspecified) | inactive | 
Cc1ccn2nc(S(=O)(=O)Nc3c(F)cccc3F)nc2n1 | inactive | 
CCC(CC)Nc1c([N+](=O)[O-])cc(C)c(C)c1[N+](=O)[O-] |  | 37.9 µM (active)
CCCCOC(=O)c1ccccc1C(=O)O | inactive | 
CCCOc1nn(C(=O)NS(=O)(=O)c2ccccc2C(=O)OC)c(=O)n1C | inactive | 
C[N+]1(C)CCCCC1 | inactive | 
CC(C)N(C(=O)SCC(Cl)=C(Cl)Cl)C(C)C | inactive | 
CCOP(=S)(OCC)Oc1ccc2c(C)c(Cl)c(=O)oc2c1 | inactive | 
CCc1cccc(CC)c1N(COC)C(=O)CCl | inactive | 
CCOC(=O)COc1cc(-c2nn(C)c(OC(F)F)c2Cl)c(F)cc1Cl | inactive | 
CCOP(=O)(OCC)Oc1cc(C)nc(C(C)C)n1 | inactive | 

Target: Aryl hydrocarbon receptor (Homo sapiens) (UniProt P35869)
Assay: ATG_Ahr_CIS: Attagene CIS-FACTORIAL HepG2 Assay for human Aryl Hydrocarbon Receptor (Ahr) (AID 2282930)
Settings: HepG2 AhR cis-factorial reporter transcription; actives raise or lower the signal
Method in brief: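 HepG2, transient MRTU (cis) transfection, 24 h exposure. RNA → cDNA → PCR → 6-FAM primer extension → HpaI 2 h 37 C → CE. Fit: bidirectional, DMSO baseline.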

Sequence of Aryl hydrocarbon receptor (Homo sapiens) (P35869 whole entry, looked up): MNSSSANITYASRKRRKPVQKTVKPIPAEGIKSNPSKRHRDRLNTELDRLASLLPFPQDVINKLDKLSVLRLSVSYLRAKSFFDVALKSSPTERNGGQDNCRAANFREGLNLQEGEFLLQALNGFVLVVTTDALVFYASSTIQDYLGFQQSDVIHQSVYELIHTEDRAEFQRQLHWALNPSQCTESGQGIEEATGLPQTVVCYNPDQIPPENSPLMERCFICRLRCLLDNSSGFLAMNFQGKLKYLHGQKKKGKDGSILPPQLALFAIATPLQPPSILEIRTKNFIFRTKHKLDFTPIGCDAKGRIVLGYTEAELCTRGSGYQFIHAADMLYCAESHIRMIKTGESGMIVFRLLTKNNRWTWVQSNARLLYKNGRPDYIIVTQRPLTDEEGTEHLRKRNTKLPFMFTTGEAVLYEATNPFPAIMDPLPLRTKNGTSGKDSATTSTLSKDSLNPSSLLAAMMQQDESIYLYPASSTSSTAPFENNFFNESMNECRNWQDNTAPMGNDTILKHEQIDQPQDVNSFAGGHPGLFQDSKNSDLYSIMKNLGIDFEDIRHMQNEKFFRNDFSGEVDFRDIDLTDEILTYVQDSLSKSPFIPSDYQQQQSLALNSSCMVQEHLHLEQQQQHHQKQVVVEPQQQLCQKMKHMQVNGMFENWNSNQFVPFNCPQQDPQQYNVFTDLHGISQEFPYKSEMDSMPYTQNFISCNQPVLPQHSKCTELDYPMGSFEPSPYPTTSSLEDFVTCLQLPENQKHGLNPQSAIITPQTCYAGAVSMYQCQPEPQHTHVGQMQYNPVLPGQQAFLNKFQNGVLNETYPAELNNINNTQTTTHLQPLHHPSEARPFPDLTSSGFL

Compound | outcome | AC50
CN1COCN(Cc2cnc(Cl)s2)C1=N[N+](=O)[O-] | inactive | 
O=C(O)c1cc(Oc2ccc(C(F)(F)F)cc2Cl)ccc1[N+](=O)[O-] | inactive | 
Nc1c(Cl)cc([N+](=O)[O-])cc1Cl | inactive | 
CSc1nc(NC(C)C)nc(NC(C)C)n1 | inactive | 
COP(=O)(NC(C)=O)SC (stereo unspecified) | inactive | 
CCOP(=S)(OCC)OC(Cl)C(Cl)(Cl)Cl (stereo unspecified) | inactive | 
CC1=NNC(=O)N(/N=C/c2cccnc2)C1 | inactive | 
CCC(=O)Nc1ccc(Cl)c(Cl)c1 | inactive | 
COc1cccc(C(=O)NN(C(=O)c2cc(C)cc(C)c2)C(C)(C)C)c1C | inactive | 
CCCSP(=O)(OCC)Oc1ccc(Br)cc1Cl (stereo unspecified) | inactive | 
COc1ccc(C(=CC(=O)N2CCOCC2)c2ccc(Cl)cc2)cc1OC | inactive | 
S=C1NCCN1 | inactive | 
CC(C)[C@H](C(=O)O[C@H](C#N)c1cccc(Oc2ccccc2)c1)c1ccc(Cl)cc1 | inactive | 
CCOP(=S)(OCC)Oc1ccc([N+](=O)[O-])cc1 |  | 30.9 µM (active)
Nc1nc(N)nc(NC2CC2)n1 | inactive | 
CCCSP(=O)(OCC)SCCC | inactive | 
FC(F)C(F)(F)OCC(Cn1cncn1)c1ccc(Cl)cc1Cl (stereo unspecified) |  | 33.3 µM (active)

Compound | outcome | AC50
CC1(C(=O)Nc2ccc(O)c(Cl)c2Cl)CCCCC1 | inactive | 
CN(C)[C@@H]1C(=O)C(C(N)=O)=C(O)[C@@]2(O)C(=O)C3=C(O)c4c(O)cccc4[C@@](C)(O)[C@H]3[C@H](O)[C@@H]12 | inactive | 66.3 µM (active) and 37.9 µM (active)
CNC(=O)Oc1cccc2c1OC(C)(C)O2 | inactive | 
CSC1=N[C@@](C)(c2ccccc2)C(=O)N1Nc1ccccc1 |  | 50 µM (active)
CC(C)=CC1C(C(=O)OCN2C(=O)C3=C(CCCC3)C2=O)C1(C)C (stereo unspecified) | inactive | 
CC[C@H](C)[C@H]1O[C@]2(C=C[C@@H]1C)C[C@@H]1C[C@@H](C/C=C(\C)[C@@H](O[C@H]3C[C@H](OC)[C@@H](O[C@H]4C[C@H](OC)[C@@H](NC)[C@H](C)O4)[C@H](C)O3)[C@@H](C)/C=C/C=C3\CO[C@@H]4[C@H](O)C(C)=C[C@@H](C(=O)O1)[C@]34O)O2 | inactive | 
N#CSCSC#N | inactive | 
COP(=O)(OC)C(O)C(Cl)(Cl)Cl (stereo unspecified) | inactive | 
Cc1ccn2nc(S(=O)(=O)Nc3c(F)cccc3F)nc2n1 | inactive | 
CCC(CC)Nc1c([N+](=O)[O-])cc(C)c(C)c1[N+](=O)[O-] | inactive | 
CCCCOC(=O)c1ccccc1C(=O)O | inactive | 
CCCOc1nn(C(=O)NS(=O)(=O)c2ccccc2C(=O)OC)c(=O)n1C | inactive | 
C[N+]1(C)CCCCC1 | inactive | 
CCOP(=S)(OCC)Oc1ccc2c(C)c(Cl)c(=O)oc2c1 | inactive | 
CCc1cccc(CC)c1N(COC)C(=O)CCl | inactive | 
CCOC(=O)COc1cc(-c2nn(C)c(OC(F)F)c2Cl)c(F)cc1Cl | inactive | 
CCOP(=O)(OCC)Oc1cc(C)nc(C(C)C)n1 | inactive | 
